Reference: the supplement of paper PMC11732987, “Enantioselective OTUD7B fragment discovery through chemoproteomics screening and high-throughput optimisation” (Communications Chemistry, 2025)

Key:
Experiment in all cases: log2 ratio of Biotin-Ahx-Ub-VS probe labelling (fragment/DMSO); higher = less target engagement (more negative = stronger competition), active = hit call of the paper (q ≤ 0.05, log2 ratio ≤ -1)
Details in all cases: compound concentration: 200 uM; treatment time: 3 h
[1] = biological target: USP34 (UniProt Q70CQ2)
Sequence of USP34 (Q70CQ2 whole entry, the tested form may be a part): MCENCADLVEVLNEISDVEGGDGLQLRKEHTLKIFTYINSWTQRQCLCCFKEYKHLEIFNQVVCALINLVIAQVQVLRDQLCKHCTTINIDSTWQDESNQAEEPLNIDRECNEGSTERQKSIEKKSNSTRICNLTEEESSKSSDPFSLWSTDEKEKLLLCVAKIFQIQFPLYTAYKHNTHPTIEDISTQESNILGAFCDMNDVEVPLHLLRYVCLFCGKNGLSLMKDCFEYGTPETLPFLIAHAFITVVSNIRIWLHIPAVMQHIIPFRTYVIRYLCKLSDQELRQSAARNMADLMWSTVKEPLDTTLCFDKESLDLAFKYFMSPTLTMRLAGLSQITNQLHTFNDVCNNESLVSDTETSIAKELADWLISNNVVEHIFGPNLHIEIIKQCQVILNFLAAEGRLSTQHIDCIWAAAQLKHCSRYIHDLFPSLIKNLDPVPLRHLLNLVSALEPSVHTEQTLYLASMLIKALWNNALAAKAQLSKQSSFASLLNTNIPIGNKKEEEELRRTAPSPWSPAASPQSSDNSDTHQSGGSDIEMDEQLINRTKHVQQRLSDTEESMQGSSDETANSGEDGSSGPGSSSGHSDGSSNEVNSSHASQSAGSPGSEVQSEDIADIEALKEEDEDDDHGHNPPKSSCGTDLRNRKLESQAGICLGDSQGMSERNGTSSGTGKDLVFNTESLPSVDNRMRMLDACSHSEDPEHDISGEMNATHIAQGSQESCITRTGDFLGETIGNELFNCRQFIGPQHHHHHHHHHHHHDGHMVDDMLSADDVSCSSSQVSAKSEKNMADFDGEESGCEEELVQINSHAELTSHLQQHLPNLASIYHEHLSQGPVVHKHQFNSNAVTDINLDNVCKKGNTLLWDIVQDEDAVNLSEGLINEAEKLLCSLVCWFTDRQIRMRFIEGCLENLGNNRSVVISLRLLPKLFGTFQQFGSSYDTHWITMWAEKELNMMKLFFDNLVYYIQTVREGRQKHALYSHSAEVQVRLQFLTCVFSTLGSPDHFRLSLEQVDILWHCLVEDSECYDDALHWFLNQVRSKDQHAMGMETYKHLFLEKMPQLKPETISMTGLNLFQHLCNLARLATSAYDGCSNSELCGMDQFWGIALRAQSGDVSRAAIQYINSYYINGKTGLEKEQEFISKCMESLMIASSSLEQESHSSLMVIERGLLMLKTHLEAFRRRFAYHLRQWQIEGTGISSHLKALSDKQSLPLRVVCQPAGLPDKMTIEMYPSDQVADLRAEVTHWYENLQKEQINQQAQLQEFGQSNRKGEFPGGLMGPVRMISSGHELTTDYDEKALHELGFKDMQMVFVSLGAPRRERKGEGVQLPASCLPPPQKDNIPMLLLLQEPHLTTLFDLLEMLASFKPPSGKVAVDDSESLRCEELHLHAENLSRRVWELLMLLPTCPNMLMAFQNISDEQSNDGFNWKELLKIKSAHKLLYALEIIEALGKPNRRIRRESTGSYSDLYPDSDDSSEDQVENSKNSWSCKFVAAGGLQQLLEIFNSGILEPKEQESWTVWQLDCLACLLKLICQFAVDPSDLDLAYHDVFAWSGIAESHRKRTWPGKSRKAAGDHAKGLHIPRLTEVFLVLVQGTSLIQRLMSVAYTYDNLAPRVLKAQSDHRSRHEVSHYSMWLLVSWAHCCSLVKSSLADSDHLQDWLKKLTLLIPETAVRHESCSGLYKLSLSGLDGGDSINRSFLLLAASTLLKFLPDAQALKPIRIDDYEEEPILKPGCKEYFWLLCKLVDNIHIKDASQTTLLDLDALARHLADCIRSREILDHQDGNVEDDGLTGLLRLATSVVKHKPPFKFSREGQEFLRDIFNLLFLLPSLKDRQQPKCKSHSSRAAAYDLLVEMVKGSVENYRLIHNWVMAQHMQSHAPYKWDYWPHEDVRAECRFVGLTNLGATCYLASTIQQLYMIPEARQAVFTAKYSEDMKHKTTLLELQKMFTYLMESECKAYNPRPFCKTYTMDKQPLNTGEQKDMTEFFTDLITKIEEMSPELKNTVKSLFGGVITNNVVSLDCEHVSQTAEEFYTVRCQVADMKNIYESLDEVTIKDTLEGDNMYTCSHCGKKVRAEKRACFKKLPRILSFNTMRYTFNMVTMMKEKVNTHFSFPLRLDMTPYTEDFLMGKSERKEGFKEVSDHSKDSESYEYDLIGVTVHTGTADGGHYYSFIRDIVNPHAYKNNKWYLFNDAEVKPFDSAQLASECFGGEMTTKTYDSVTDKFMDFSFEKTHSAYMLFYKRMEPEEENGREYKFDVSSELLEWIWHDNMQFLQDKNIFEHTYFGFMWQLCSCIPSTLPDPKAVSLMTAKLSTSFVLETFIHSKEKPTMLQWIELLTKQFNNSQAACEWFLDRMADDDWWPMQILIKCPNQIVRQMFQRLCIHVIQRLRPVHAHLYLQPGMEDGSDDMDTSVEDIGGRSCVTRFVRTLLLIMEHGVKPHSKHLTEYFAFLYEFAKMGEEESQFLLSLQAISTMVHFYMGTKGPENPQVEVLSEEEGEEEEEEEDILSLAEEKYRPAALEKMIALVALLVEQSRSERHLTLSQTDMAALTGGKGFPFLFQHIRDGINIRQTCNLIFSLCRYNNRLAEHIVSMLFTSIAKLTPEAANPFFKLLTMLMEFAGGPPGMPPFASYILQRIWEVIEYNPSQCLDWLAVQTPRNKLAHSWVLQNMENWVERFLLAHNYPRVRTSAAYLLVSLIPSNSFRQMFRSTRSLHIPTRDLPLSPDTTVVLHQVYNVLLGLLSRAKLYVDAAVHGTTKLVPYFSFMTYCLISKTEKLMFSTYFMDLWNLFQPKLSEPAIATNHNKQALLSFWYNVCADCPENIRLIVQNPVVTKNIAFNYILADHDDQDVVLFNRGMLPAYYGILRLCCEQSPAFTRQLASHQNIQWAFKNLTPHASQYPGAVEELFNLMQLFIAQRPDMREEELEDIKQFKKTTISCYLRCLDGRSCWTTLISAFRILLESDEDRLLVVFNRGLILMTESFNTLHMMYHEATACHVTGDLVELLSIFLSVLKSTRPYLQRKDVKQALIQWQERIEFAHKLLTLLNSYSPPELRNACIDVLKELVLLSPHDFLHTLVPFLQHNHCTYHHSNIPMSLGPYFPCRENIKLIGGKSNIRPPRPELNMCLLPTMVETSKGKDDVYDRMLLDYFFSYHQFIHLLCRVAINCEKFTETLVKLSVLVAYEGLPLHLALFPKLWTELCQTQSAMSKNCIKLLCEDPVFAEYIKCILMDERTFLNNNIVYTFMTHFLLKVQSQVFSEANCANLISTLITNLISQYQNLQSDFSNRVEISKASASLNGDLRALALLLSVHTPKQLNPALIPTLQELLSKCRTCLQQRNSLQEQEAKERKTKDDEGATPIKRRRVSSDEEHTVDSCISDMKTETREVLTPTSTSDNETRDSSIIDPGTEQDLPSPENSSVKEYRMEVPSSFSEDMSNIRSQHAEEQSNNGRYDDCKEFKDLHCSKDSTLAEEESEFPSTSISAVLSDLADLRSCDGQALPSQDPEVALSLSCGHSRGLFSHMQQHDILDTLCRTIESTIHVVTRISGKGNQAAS
Summary of the method: (§1)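 Average log2 ratios of fragment over vehicle were obtained by unpaired t-test from global-median-normalised Spectronaut label-free quantities. Proteins with ≥2 unique peptides were included. HEK293T lysate (495 µg per sample) was treated in triplicate with fragment at 200 µM or vehicle for 3 h, then with Biotin-Ahx-Ub-VS at 0.5 µM final for 1 h, and labelled DUBs were NeutrAvidin-enriched and run by diaPASEF LC-MS/MS.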

[2] = biological target: T1, USP36 (UniProt Q9P275)
T1 sequence (whole entry): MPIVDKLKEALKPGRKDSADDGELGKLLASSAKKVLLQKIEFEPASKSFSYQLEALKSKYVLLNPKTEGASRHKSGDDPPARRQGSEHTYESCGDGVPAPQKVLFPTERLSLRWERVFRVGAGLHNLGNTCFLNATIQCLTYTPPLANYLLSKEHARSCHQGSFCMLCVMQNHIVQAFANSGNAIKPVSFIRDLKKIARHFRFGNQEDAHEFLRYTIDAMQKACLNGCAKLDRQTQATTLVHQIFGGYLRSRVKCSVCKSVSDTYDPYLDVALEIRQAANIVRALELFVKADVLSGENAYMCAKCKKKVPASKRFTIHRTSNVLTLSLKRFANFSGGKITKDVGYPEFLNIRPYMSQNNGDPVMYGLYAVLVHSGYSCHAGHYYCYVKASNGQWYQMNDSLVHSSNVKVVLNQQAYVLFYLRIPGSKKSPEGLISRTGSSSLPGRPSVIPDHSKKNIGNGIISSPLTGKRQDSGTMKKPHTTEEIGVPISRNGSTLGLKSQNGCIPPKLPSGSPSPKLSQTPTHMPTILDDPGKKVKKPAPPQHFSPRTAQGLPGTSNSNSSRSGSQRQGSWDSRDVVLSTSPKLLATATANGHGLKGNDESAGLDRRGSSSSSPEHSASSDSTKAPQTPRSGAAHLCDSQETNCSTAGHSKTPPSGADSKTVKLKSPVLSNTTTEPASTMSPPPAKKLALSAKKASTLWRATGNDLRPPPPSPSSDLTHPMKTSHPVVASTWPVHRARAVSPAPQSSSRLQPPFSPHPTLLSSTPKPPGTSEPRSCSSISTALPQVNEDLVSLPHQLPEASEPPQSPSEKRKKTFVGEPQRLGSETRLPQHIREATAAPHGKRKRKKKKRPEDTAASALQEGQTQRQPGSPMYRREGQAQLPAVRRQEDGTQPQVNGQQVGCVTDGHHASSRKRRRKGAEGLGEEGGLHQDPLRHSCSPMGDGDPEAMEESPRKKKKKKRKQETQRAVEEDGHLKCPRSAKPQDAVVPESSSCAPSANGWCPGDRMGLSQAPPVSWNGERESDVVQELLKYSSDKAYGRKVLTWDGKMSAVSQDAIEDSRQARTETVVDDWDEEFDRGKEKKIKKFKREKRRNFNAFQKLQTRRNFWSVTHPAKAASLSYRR
Summary of the method: as §1

[3] = biological target: T2, USP38 (UniProt Q8NB14)
T2 sequence (whole entry): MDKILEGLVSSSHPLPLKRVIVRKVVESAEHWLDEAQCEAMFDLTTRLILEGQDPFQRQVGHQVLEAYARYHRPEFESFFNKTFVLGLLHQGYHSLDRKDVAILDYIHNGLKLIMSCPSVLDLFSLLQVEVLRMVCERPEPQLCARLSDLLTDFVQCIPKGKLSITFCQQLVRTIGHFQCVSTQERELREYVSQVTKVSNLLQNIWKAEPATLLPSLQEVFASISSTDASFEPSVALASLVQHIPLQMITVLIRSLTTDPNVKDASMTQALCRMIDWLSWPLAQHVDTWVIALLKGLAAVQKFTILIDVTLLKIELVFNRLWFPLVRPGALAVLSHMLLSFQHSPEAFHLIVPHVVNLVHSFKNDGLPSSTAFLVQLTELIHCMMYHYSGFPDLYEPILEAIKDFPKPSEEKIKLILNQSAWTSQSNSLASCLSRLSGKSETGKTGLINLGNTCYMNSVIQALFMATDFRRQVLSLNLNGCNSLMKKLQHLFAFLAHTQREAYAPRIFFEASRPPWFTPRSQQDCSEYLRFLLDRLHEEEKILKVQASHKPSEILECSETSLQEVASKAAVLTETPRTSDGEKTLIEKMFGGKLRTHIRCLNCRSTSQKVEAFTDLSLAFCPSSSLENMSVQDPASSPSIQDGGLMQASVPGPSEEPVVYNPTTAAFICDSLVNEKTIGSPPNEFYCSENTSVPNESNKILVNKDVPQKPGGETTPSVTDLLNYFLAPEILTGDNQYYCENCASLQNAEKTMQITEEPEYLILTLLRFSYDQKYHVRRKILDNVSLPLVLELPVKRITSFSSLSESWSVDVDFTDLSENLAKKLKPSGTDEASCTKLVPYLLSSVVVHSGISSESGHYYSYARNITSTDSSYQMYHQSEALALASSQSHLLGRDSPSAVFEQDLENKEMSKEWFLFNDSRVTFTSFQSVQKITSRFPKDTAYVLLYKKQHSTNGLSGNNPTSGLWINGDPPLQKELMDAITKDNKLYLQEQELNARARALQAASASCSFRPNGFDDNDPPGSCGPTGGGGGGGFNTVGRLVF
Summary of the method: as §1

[4] = biological target: T3, USP39 (UniProt Q53GS9)
T3 sequence (whole entry): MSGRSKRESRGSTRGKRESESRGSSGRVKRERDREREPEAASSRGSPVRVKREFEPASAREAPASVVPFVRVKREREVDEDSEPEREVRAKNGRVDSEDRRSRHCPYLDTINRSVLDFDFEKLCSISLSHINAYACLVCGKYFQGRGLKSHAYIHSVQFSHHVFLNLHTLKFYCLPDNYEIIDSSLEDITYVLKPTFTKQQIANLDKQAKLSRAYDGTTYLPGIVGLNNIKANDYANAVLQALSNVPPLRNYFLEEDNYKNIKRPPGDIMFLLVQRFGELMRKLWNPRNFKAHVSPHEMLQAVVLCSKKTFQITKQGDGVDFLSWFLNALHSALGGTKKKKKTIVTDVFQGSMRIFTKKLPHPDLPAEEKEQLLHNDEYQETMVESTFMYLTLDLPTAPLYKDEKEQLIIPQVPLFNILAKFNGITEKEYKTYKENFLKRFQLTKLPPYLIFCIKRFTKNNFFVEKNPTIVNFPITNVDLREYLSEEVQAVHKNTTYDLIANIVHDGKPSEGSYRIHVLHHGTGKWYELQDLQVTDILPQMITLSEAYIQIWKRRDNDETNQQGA
Summary of the method: as §1

[5] = biological target: T4, USP4 (UniProt Q13107)
T4 sequence (whole entry): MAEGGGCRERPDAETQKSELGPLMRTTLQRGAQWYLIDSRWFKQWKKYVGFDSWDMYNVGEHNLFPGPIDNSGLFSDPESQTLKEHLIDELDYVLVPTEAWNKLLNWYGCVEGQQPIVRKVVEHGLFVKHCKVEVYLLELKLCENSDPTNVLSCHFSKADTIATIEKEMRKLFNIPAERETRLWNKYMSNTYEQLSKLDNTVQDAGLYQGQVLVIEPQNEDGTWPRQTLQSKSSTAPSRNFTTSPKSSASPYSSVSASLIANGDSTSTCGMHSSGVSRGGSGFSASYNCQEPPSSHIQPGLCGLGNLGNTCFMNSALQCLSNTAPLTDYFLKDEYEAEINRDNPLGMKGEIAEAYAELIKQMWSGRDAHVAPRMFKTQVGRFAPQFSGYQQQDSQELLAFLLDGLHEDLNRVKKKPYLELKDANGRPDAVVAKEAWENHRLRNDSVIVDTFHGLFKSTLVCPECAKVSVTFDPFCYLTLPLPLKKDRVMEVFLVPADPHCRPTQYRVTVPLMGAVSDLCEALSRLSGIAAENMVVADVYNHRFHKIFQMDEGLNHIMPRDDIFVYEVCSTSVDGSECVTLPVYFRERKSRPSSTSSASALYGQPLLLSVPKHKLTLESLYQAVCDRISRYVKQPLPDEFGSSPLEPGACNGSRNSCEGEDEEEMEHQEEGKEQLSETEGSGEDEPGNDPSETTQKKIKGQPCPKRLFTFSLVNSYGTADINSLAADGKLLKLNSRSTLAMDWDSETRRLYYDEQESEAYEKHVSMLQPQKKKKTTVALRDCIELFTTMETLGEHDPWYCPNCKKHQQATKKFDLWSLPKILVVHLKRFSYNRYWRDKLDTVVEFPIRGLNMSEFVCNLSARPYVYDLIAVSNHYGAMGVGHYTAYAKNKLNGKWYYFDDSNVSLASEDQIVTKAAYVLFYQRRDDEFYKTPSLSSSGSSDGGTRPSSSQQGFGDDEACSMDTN
Summary of the method: as §1

Measured: log2 ratio of Biotin-Ahx-Ub-VS probe labelling

COc1ccc(-c2csc(NC(=O)CCl)n2)cc1
inactive: [1] -0.405 | [2] -0.137 | [3] -0.188 | [4] 0.0959 | [5] -0.299
